# Values joined by “and” are separate entries in the source; they are usually repeats but may differ in a detail not shown here. Equal values may be shown once.
# Test: JC-1 mitochondrial potential readout, lung cancer cells – cell-based, A549, JC-1 fluorescence, basal, 24 h, 100 nL, profiling panel (AID 1138);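 note: A549 lung adenocarcinoma cells under basal conditions with no added stimulus; test concentration not given here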
# Details: higher = more signal
row,SMILES,z-score
1,CC(C)=NOC[C@@H](O)COCc1ccco1,0.354
2,COC(=O)C1=C(C)N(Cc2ccccc2)C2=C(C(C)=O)C[C@@](O)(C(=O)OC)C(=O)N2[C@@H]1c1ccccc1,1.18 and 1.72
3,COC(=O)[C@@]1(Cc2ccc(OC)cc2)[C@H]2c3cc(C(=O)N(C)C)n(Cc4ccc(O)c(OC)c4)c3C[C@H]2CN1C(=O)c1ccccc1,1.73 and 1.22
4,C=CC[C@H](O)c1ccc(OCCO)cc1,-0.441 and 0.564
5,CC(C)=NO[C@@H](C)c1cc(-c2c(C)cc(C)cc2C)no1,-0.114
6,C[N+](C)(C)CCCCNC(=O)[C@H]1C[C@H]2C(=O)N[C@@H](CCCC[N+](C)(C)C)C(=O)N2[C@H]1c1ccc(O)cc1,-0.0637 and -0.967
7,C[C@@]1([C@@H](NC(=O)Cc2ccccc2)c2ccc(-c3ccccc3)cc2)C[C@H]1C1CCCCC1,-0.788 and 0.267 and 0.196
8,CCN1C(=O)[C@H]2[C@H]3[C@H](O)[C@H](O)CC(=NOC)[C@@H]3CC[C@H]2C1=O,1.16
9,O=C1NC(=O)C2C1C=CC(C(O)c1ccc([N+](=O)[O-])cc1)N2Nc1ccc(Cl)cc1Cl (stereo not given),0.824 and -0.201
10,C=C[C@H](C)[C@@H](O)c1ccc(OCCO)cc1,-0.459 and 1.14
11,CC(C)CON=C1C[C@@H](O)[C@@H](O)[C@@H]2[C@@H]3C(=O)N(c4cccc(Oc5ccccc5)c4)C(=O)[C@@H]3CC[C@H]12,0.0506
12,CO[C@H]1COC(=O)CC=C[C@@H](C)COC(=O)[C@H](CCSC)NC(=O)CC=C[C@@H]1C,-1.26 and 0.523
13,C=C[C@@H](OC)[C@H](O)c1ccc(OCCO)cc1,0.27 and -0.142
14,CCOC(=O)c1ccc(NC(=O)O[C@H]2[C@H](OC(=O)Nc3ccccc3)[C@@H](OC(=O)Nc3ccccc3)[C@@H](OC)O[C@@H]2CO)cc1,-1.02 and -1.32
15,C=CCN(C(=O)C(c1cccs1)N(CCOCCO)C(=O)/C=C\C(=O)O)c1ccc(OC)cc1 (stereo not given),0.13 and 1
16,C#CCN1C(/C=C/c2ccccc2)C(=O)OC[C@H]1c1ccccc1 (stereo not given in full),-0.411 and -1
17,CO[C@@H]1COC(=O)CC=C[C@H](C)COC(=O)[C@H](C)NC(=O)CC=C[C@H]1C,0.521
18,Cc1cc2c(nc1C)CCCN2CC(O)CN1CCCc2nc(-c3ccc(Br)cc3)ccc21 (stereo not given),-0.118 and 1.8
19,C=CCN(CCCCC)C(=O)C(c1cccs1)N(CCOCCO)C(=O)/C=C\C(=O)O (stereo not given),1.34 and 0.685
20,COc1ccc(-c2ccc3c(n2)CCCN3CC(O)CN2CCCc3nc(-c4ccc(Br)cc4)ccc32)cc1 (stereo not given),1.45 and 0.555

row,SMILES,z-score
1,C=C[C@H](OC)[C@@H](O)c1ccc(OCCO)cc1,-0.669 and 0.692
2,C=CCN(C(=O)C1N(CCCCCCO)C(=O)C2C(C(=O)O)C3C=CC21O3)c1ccc(OC)cc1 (stereo not given),1.34 and 0.478
3,O=C1C[C@]2(c3ccc([N+](=O)[O-])cc3)C(=O)N(Cc3ccccc3)c3cc(CO)ccc3[C@H]2N1C1CCCCC1,-0.38 and 0.277
4,C=CCN(C(=O)C1N(c2c(Cl)cccc2CO)C(=O)C2C(C(=O)O)C3C=CC21O3)c1ccc(OC)cc1 (stereo not given),-1.09 and 1.22
5,C=CCN(C(=O)C1N(CCOCCO)C(=O)C2C(C(=O)O)C3C=CC21O3)C(C)(C)C (stereo not given),-0.147 and -0.774
6,COC(=O)C1=C2N(Cc3ccccc3)C(C)=C(C(=O)OC)[C@@H](c3ccccc3)N2C(=O)[C@](O)(C(=O)OC)C1,0.218 and 0.136
7,O=c1n(-c2ccccc2)c(=O)n2n1CC[C@@H]1C(=NOC[C@@H](O)COCc3ccco3)[C@H]3O[C@H]3[C@@H](O)[C@@H]12,-0.642 and -0.729
8,CC(CO)N1C(=O)[C@@H]2C3C(=O)OCCC=C[C@H]3OC23C=CCN(c2ccc(Cl)cc2)C(=O)[C@@H]13 (stereo not given in full),0.931 and 0.848
9,CC(C)[Si]1(C(C)C)OCc2cc(CCCc3cc4c(c(CCc5ccccc5)n3)[Si](C(C)C)(C(C)C)OC4)nc(CCc3ccccc3)c21,0.627 and 0.00206
10,C=CCN(Cc1ccccc1)C(=O)C1N(CCOCCO)C(=O)C2C(C(=O)O)C3C=CC21O3 (stereo not given),1.2 and -0.743
11,C[N+](C)(C)CCCCCCNC(=O)[C@H]1C[C@H]2C(=O)N[C@@H](CCCC[N+](C)(C)C)C(=O)N2[C@H]1c1cccc(OCCO)c1,0.357 and -0.307
12,CCCCCN1CC=CC23O[C@@H]4C=CCCOC(=O)C4[C@H]2C(=O)N(C(C)CO)[C@@H]3C1=O (stereo not given in full),-0.449 and -0.859
13,O=C1[C@H]2[C@H]3[C@H](O)[C@H](O)CC(=NOCc4ccccc4)[C@H]3CC[C@H]2C(=O)N1Cc1ccccc1,-0.901
14,CO[C@H]1COC(=O)CC=C[C@H](C)[C@H](OC)COC(=O)[C@@H](C)COC(=O)CC=C[C@@H]1C,0.597 and 1.4
15,CN1C(=O)C2CC=C([C@H]3Oc4ccccc4S(=O)(=O)N4CCC[C@@H]34)CC2C1=O (stereo not given in full),-0.719 and -0.239
16,C[C@@H](ON=C1[C@H]2CCn3c(=O)n(-c4ccccc4)c(=O)n3[C@H]2[C@H](O)[C@@H]2O[C@H]12)c1cn([C@H](CO)Cc2ccccc2)nn1,-0.546
17,CCOC(=O)C[C@H]1[C@H](OC(=O)c2ccccc2-c2ccccc2)[C@@H](NC(=O)Cc2ccc(OC)cc2)c2cc(OCCCO)ccc2N1C(=O)c1ccc2ccccc2n1,3.49 and 0.601
18,CCOC(=O)[C@H](CC(C)C)NC(=O)CCC1CC(OC(=O)NCc2cccc3ccccc23)CC2(CCCC(COC(=O)NCc3ccccc3)O2)O1 (stereo not given in full),0.629
19,Cc1ccc(S(=O)(=O)N[C@@H]2COC(=O)CC=C[C@@H](C)[C@@H]3C=C[C@H](O)[C@@H](COC(=O)CC=C[C@H]2C)O3)cc1,1.78 and -1.7
20,CO[C@@H]1COC(=O)[C@H](Cc2ccccc2)NC(=O)CC=C[C@@H](C)[C@H](OC)COC(=O)[C@@H](C)NC(=O)CC=C[C@H]1C,1.24 and 0.944

# — PubChem BioAssay
